In PubChem BioAssay (NCATS):
Values joined by “and” are separate entries in the source; they are usually repeats but may differ in a detail not shown here. Equal values may be shown once. Values without a mark were called inactive. Results filed as inconclusive are left out. A call without a number means that no potency is given here. The source holds several records for some structures; these can differ, active in one and inactive in another. Active and inactive are the calls of the source. Unless noted, calls follow the shape of the dose curve; as a rule, active = well fitted curve in the direction sought with a large enough effect; inconclusive = small, poorly fitted or top-dose-only effect, or another doubt; inactive = no such curve, though single readings can be large; an effect the other way counts as inactive or inconclusive.

Columns and labels:
Es-2 = test: Primary qHTS to identify gynecologic anti-cancer compounds using libraries of approved drugs and bioactive compounds (AID 1345084); details: Gynecologic cancer cell panel viability, ATPlite luminescence, 48 h; series mostly up to 57.5 µM; also: nearly all actives have a fitted effect of over 55% in size
Procedure, shortened: (§1)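 In this quantitative HTS, cell killing is estimated from loss of ATP-dependent luciferase light. Cells see five compound concentrations over a 48 h exposure.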

HeLa = test: as above; details: Gynecologic cancer cell panel viability, ATPlite luminescence, 48 h; series mostly up to 57.5 µM
Procedure, shortened: as §1

Hek293T = test: as above; details: Gynecologic cancer cell panel viability, ATPlite luminescence, 48 h, control line for the selectivity index; series mostly up to 57.5 µM
Procedure, shortened: as §1

JEG-3 = test: as above; details: Gynecologic cancer cell panel viability, ATPlite luminescence, 48 h; series mostly up to 57.5 µM
Procedure, shortened: as §1

OV90 = test: as above; details: Gynecologic cancer cell panel viability, ATPlite luminescence, 48 h; series mostly up to 57.5 µM
Procedure, shortened: as §1

PA-1 = test: as above; details: Gynecologic cancer cell panel viability, ATPlite luminescence, 48 h; series mostly up to 57.5 µM
Procedure, shortened: as §1

SKOV3 = test: as above; details: Gynecologic cancer cell panel viability, ATPlite luminescence, 48 h; series mostly up to 57.5 µM
Procedure, shortened: as §1

Tov-21-G = test: as above; details: Gynecologic cancer cell panel viability, ATPlite luminescence, 48 h; series mostly up to 57.5 µM
Procedure, shortened: as §1

Tov112D = test: as above; details: Gynecologic cancer cell panel viability, ATPlite luminescence, 48 h; series mostly up to 57.5 µM
Procedure, shortened: as §1

[1] = Drug repurposing screens with cells derived from glioblastoma tumor samples (AID 1345199); details: GBM patient neurospheres viability, ATP luminescence, 48 h; also: nearly all actives have a fitted effect of over 40% in size; also: potency is read from the fitted curve at half-maximal effect
Procedure, shortened: (§2)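 Four patient lines of CD133+ GBM neurospheres were screened at several concentrations; hits were retested in those lines plus three slower-growing GBM lines, using 48-hour treatment and ATP-based viability.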

astro = test: as above; details: viability, ATP luminescence, 48 h; series mostly up to 45.9 µM
Procedure, shortened: as §2

[2] = biological target: Nuclear receptor subfamily 1 group I member 2 (Rattus norvegicus) (UniProt Q9R1A7); test: qHTS assay for small molecule activators of the rat pregnane X receptor (rPXR) signaling pathway (AID 651751; call rule not given here); details: rPXR reporter cells, luciferase (One-Glo), 24 h
[3] = at 45.9 µM (top of the series), tumour line B
[4] = at 45.9 µM (top of the series), tumour line D
[5] = at 46 µM (top of the series), tumour line A

Nuclear receptor subfamily 1 group I member 2 (Rattus norvegicus), sequence (Q9R1A7 whole entry, looked up): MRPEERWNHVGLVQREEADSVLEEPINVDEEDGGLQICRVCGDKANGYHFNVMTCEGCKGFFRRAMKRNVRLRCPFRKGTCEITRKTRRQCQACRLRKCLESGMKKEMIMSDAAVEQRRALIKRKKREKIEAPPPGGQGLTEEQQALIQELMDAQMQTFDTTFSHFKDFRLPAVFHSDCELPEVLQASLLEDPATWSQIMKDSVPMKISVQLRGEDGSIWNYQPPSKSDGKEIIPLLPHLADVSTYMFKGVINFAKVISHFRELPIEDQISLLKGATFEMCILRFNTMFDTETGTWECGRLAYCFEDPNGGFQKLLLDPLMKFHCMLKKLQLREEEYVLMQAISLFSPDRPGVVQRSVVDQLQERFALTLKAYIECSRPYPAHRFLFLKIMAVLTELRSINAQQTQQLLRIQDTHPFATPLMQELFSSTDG

Row | SMILES | Potency (Es-2) | Potency (HeLa) | Potency (Hek293T) | Potency (JEG-3) | Potency (OV90) | Potency (PA-1) | Potency (SKOV3) | Potency (Tov-21-G) | Potency (Tov112D) | activity, negative = cell killing [1, 3] | activity, negative = cell killing [1, 4] | activity, negative = cell killing [1, 5] | Potency (astro) | activity, negative = cell killing ([1]; at 21.2 µM (top of the series), tumour line B) [%] | activity, negative = cell killing ([1]; at 21.2 µM (top of the series), tumour line D) [%] | Potency ([1]; tumour line A) | Potency ([1]; tumour line B) | activity, negative = cell killing ([1]; at 91.6 µM (top of the series), tumour line B) [%] | activity, negative = cell killing ([1]; at 91.6 µM (top of the series), tumour line D) [%] | max response [2]
1 | CN1C(=S)CN=C(c2ccccc2)c2cc(Cl)ccc21 | inactive | inactive | inactive | inactive | inactive | inactive | inactive | inactive | inactive | -24.8% | -20.4% | – | – | – | – | – | – | – | – | –
2 | NP(N)(=O)NC(=O)c1ccc(F)cc1 | inactive | inactive | inactive | inactive | inactive | inactive | inactive | inactive | inactive | -10% | -14.8% | -25.8% | inactive | – | – | – | – | – | – | –
3 | Cc1cccc(C)c1NC(=O)CN1CCCC1=O | inactive | inactive | inactive | inactive | inactive | inactive | inactive | inactive | inactive | -2.88% | -0.691% | -27.7% | inactive | – | – | – | – | – | – | –
4 | COc1ccc(C(CN(C)C)C2(O)CCCCC2)cc1 (configuration not stated) | inactive | inactive | inactive | inactive | inactive | inactive | inactive | inactive | inactive | -10.5% | 1.59% | -20% | inactive | – | – | – | – | – | – | –
5 | COC[C@@H](NC(C)=O)C(=O)NCc1ccccc1 | inactive | inactive | inactive | inactive | inactive | inactive | inactive | inactive | inactive | – | – | – | – | – | – | – | – | – | – | –
6 | CN1CCN(C(=O)O[C@H]2c3nccnc3C(=O)N2c2ccc(Cl)cn2)CC1 | inactive | inactive | inactive | inactive | inactive | inactive | inactive | inactive | inactive | -4.94% | -12.7% | -22.2% | inactive | – | – | – | – | – | – | –
7 | NN=C(N)N | inactive | inactive | inactive | inactive | inactive | inactive | inactive | inactive | inactive | -4.67% | 9.02% | -2.8% | inactive | – | – | – | – | – | – | –
8 | CN(C)[C@@H]1C(=O)C(C(N)=O)=C(O)[C@@]2(O)C(=O)C3=C(O)c4c(O)cccc4[C@@](C)(O)[C@H]3C[C@@H]12 | inactive | inactive | inactive | inactive | inactive | inactive | inactive | inactive | inactive | – | – | – | inactive | -16.2 | -21.5 | – | – | – | – | –
9 | O=C1CC[C@@]2(O)[C@H]3Cc4ccc(O)c5c4[C@@]2(CCN3CC2CC2)[C@H]1O5 | inactive | inactive | inactive | inactive | inactive | inactive | inactive | inactive | inactive | 1.04% | -3.21% | – | inactive | – | – | – | – | – | – | –
10 | CC1OC(C)OC(C)O1 (configuration not stated) | inactive | inactive | inactive | inactive | inactive | inactive | inactive | inactive | inactive | 0.183% and 0.957% | -11.1% and -5.15% | -20.8% and 1.27% | inactive | – | – | – | – | – | – | –
11 | CC(=O)[C@H]1CC[C@H]2[C@@H]3CC[C@H]4C[C@](C)(O)CC[C@]4(C)[C@H]3CC[C@]12C | inactive | inactive | inactive | inactive | inactive | inactive | inactive | inactive | inactive | -20.7% | – | – | inactive | – | – | – | – | – | – | –
12 | CCN(CC)CCN1C(=O)CN=C(c2ccccc2F)c2cc(Cl)ccc21 | inactive | inactive | inactive | inactive | inactive | inactive | inactive | inactive | inactive | -20.2% | – | – | inactive | – | – | 14.1 µM (active) | – | – | – | –
13 | CC[C@@H](CO)NC(=O)[C@@H]1C=C2c3cccc4c3c(cn4C)C[C@H]2N(C)C1 | inactive | inactive | inactive | inactive | inactive | inactive | inactive | inactive | inactive | – | – | – | – | – | – | 35.5 µM (active) | 17.8 µM (active) | – | – | –
14 | O=C(NC(O)C(Cl)(Cl)Cl)NC(O)C(Cl)(Cl)Cl (configuration not stated) | inactive | inactive | inactive | inactive | inactive | inactive | inactive | inactive | inactive | -10.4% | 2.45% | -14.7% | inactive | – | – | – | – | – | – | –
15 | CC(C)(N)Cc1ccc(Cl)cc1 | inactive | inactive | inactive | inactive | inactive | inactive | inactive | inactive | inactive | -10.8% | -8.85% | – | inactive | – | – | – | – | – | – | –
16 | c1ccc2c(c1)Nc1ccccc1S2 | inactive | inactive | inactive | inactive | inactive | inactive | inactive | inactive | inactive | -14.1% | -9.6% | – | inactive | – | – | 31.6 µM (active) | – | -11.1 | -20.1 | 0.0251% and 2.69%
